About 83,000 compounds went through this panel and 20% of them were active in at least one assay; those are over-represented in the sample as a whole.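 Compound tested at a single concentration for 48 hours in 96-well plates; a percent growth value below 10 was scored as active.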 Unmarked numbers belong to inactive results. Activity calls are given as the source filed them.
test system: SW-620 colon; test: NCI-60 one-dose screen, 48 h (100 = growth as untreated, 0 = no growth, -100 = all killed); settings: 10 µM unless noted

| SMILES | growth |
| --- | --- |
| CCOC(=O)C1=C(C)NC(C)=C(C(=O)OCC)C1(C)C | 117% |
| Cc1[nH]c2ccc(F)cc2c1CCNC(=O)C1CCN(C(=O)c2ccccc2)C1 (configuration not stated) | 102% [25 µM] |
| COc1ccc(C(=O)N2NC(=O)/C(=C/c3ccc(Br)cc3)N=C2c2ccccc2)cc1 | 91.3% |
| Cc1ccc(-c2cc3nc(-c4ccccc4)nc(C(Cl)Cl)n3n2)cc1 | -48.2% (active) |
| O=C(Nc1cccc(-n2cc(-c3ccncc3)c(-c3ccc(Cl)c(O)c3)n2)c1)Nc1cccc(C(F)(F)F)c1 | 28.5% |
| COC(OC)c1ccccc1 | 114% |
| COc1ccc(NC(=O)c2c(Nc3ccc(OC)cc3OC)n[nH]c2N)c(OC)c1 | 102% |
| O=C(C1=Cc2cc3ccccc3n2Cc2cnnn21)c1ccccc1 | 28.5% |
| N=C(N)c1ccc(-c2ccc(-c3cncc4ccccc34)s2)cc1F | -62.1% (active) |
| c1cc(C2=N[C@@H]3c4ccccc4C[C@@H]3O2)nc(C2=N[C@@H]3c4ccccc4C[C@@H]3O2)c1 | 107% |
| CN(C)c1oc(C2OC2c2ccccc2)nc1C#N (configuration not stated) | 94.3% |
| COc1cccc(-c2cc3c(O)cc(C#N)cc3[nH]2)c1 | 88% |
| c1ccc(-c2nc(N3CCNCC3)c3nc(-c4ccccc4)oc3n2)cc1 | -78.8% (active) |
| CN(C[C@H]1Cc2c(cccc2N2CCN(Cc3ccccn3)CC2)CN1)[C@H]1CCCc2cccnc21 | 51.3% |
| COc1ccc(-n2c(=O)sc3c(Cl)nc(C)nc32)c(OC)c1 | 74.8% |
| O=C(Nc1ccc(Cl)c(Cl)c1)NS(=O)(=O)c1cnccc1Oc1ccc(F)cc1 | 65.3% |
| S=C(S)NCCc1c[nH]c2ccccc12 | 101% |
| COc1ccc(Nc2[nH]n3c(=O)cc(-c4ccccc4)nc3c2C(=O)Nc2ccc(C)cc2)c(OC)c1 | 99.5% |
| COc1ccc(-n2c(=S)sc3c(Cl)nc(C)nc32)c(OC)c1 | 45.4% |

| SMILES | growth |
| --- | --- |
| COc1ccc(-c2ccc(C)n2-c2ccc(-c3nc4ccccc4s3)cc2)cc1 | 89.6% |
| COc1cc(/C(C#N)=C/c2ccc3c(c2OC)OCO3)cc2c1OCO2 | 19.8% |
| Cc1ccc2ccccc2c1C[n+]1ccccc1 | 99.7% |
| COc1ccc(-c2ccc(-c3ccc(-c4ccc(C(=N)N)cc4)s3)s2)cc1OC | -40.8% (active) |
| O=C(CSc1nc2ccccc2[nH]1)Nc1ccc(-c2nc3ccccc3s2)c(Cl)c1 | 22.1% |
| O=c1ccn(-c2ncnc3nc[nH]c23)cc1 | 96% |
| CN(C[C@H]1Cc2c(cccc2N2CCN(c3ncccn3)CC2)CN1)[C@H]1CCCc2cccnc21 | 31.3% |
| COc1ccc(Nc2nn3c(-c4ccccc4)cc(-c4ccccc4)nc3c2C(N)=O)c(OC)c1 | 57.2% |
| COc1cc(-c2nn(-c3cccc(NC(=O)Nc4cccc(C(F)(F)F)c4)c3)cc2-c2ccncc2)ccc1Cl | 8.92% (active) |
| COc1ccc(C2C=C(c3ccc(Cl)cc3)N=C3SC=C(C)N32)c(Br)c1 (configuration not stated) | 24.2% |
| O=C1C2(c3ccccc3)C(c3ccccc3)=C(c3ccccc3)C1(c1ccccc1)C1CC=CC12 (configuration not stated) | 93.8% |
| CC(=O)Oc1csc(N(C(C)=O)c2cccc(C(F)(F)F)c2)n1 | 98.7% |
| COc1ccc(C2C=C(c3ccc(OC)c(OC)c3)N=C3SC=C(C)N32)c(Br)c1 (configuration not stated) | 109% |
| CCC(=O)OC1=CN2C(=NC(c3ccc(N)cc3)=CC2c2cc(OC)c(OC)c(OC)c2)S1 (configuration not stated) | 28.3% |
| C=C1CCC2C(C)(CO)C(O)CCC2(C)C1C/C=C1/C(=O)OCC1Oc1ccccc1C (configuration not stated) | 17.9% |
| CCCCCCCC/C=C/CCCCCCCC1=NC(C)(C)CN1C(C)(C)CO | -85.1% (active) |
| CN(C)c1cccc2c(S(=O)(=O)/N=C(\N)Nc3nc4ccccc4s3)cccc12 | 31% |
| N/C(=N\S(=O)(=O)c1ccccc1)Nc1nc2ccccc2s1 | 99.6% |
| COc1ccc(Nc2[nH]n3c(=O)cc(C)nc3c2C(N)=O)c(OC)c1 | 93.3% |

test system: MCF7 breast; test: as above; settings: 10 µM unless noted

| SMILES | growth |
| --- | --- |
| CCOC(=O)C1=C(C)NC(C)=C(C(=O)OCC)C1(C)C | 98.9% |
| Cc1[nH]c2ccc(F)cc2c1CCNC(=O)C1CCN(C(=O)c2ccccc2)C1 (configuration not stated) | 90.9% [25 µM] |
| COc1ccc(C(=O)N2NC(=O)/C(=C/c3ccc(Br)cc3)N=C2c2ccccc2)cc1 | 85.1% |
| Cc1ccc(-c2cc3nc(-c4ccccc4)nc(C(Cl)Cl)n3n2)cc1 | -10.7% (active) |
| O=C(Nc1cccc(-n2cc(-c3ccncc3)c(-c3ccc(Cl)c(O)c3)n2)c1)Nc1cccc(C(F)(F)F)c1 | 10.3% |
| COC(OC)c1ccccc1 | 99% |
| COc1ccc(NC(=O)c2c(Nc3ccc(OC)cc3OC)n[nH]c2N)c(OC)c1 | 76.4% |
| CC(C)(C)n1cc(-c2ccnc(NCCCNS(=O)(=O)c3ccc(F)cc3)c2)c(-c2cccc(O)c2)n1 | 16.7% |
| O=C(C1=Cc2cc3ccccc3n2Cc2cnnn21)c1ccccc1 | 35.2% |
| N=C(N)c1ccc(-c2ccc(-c3cncc4ccccc34)s2)cc1F | -68.6% (active) |
| c1cc(C2=N[C@@H]3c4ccccc4C[C@@H]3O2)nc(C2=N[C@@H]3c4ccccc4C[C@@H]3O2)c1 | 88.1% |
| CN(C)c1oc(C2OC2c2ccccc2)nc1C#N (configuration not stated) | 90.5% |
| COc1cccc(-c2cc3c(O)cc(C#N)cc3[nH]2)c1 | 88.3% |
| c1ccc(-c2nc(N3CCNCC3)c3nc(-c4ccccc4)oc3n2)cc1 | -69.2% (active) |
| CN(C[C@H]1Cc2c(cccc2N2CCN(Cc3ccccn3)CC2)CN1)[C@H]1CCCc2cccnc21 | 44.1% |
| COc1ccc(-n2c(=O)sc3c(Cl)nc(C)nc32)c(OC)c1 | 97.6% |
| O=C(Nc1ccc(Cl)c(Cl)c1)NS(=O)(=O)c1cnccc1Oc1ccc(F)cc1 | 58.6% |
| S=C(S)NCCc1c[nH]c2ccccc12 | 94.4% |
| COc1ccc(Nc2[nH]n3c(=O)cc(-c4ccccc4)nc3c2C(=O)Nc2ccc(C)cc2)c(OC)c1 | 99.6% |
| COc1ccc(-n2c(=S)sc3c(Cl)nc(C)nc32)c(OC)c1 | 13.8% |

| SMILES | growth |
| --- | --- |
| COc1ccc(-c2ccc(C)n2-c2ccc(-c3nc4ccccc4s3)cc2)cc1 | 92.7% |
| COc1cc(/C(C#N)=C/c2ccc3c(c2OC)OCO3)cc2c1OCO2 | 21.4% |
| Cc1ccc2ccccc2c1C[n+]1ccccc1 | 93.9% |
| COc1ccc(-c2ccc(-c3ccc(-c4ccc(C(=N)N)cc4)s3)s2)cc1OC | -19.8% (active) |
| O=C(CSc1nc2ccccc2[nH]1)Nc1ccc(-c2nc3ccccc3s2)c(Cl)c1 | 6.26% (active) |
| O=c1ccn(-c2ncnc3nc[nH]c23)cc1 | 88% |
| CN(C[C@H]1Cc2c(cccc2N2CCN(c3ncccn3)CC2)CN1)[C@H]1CCCc2cccnc21 | 15.6% |
| COc1ccc(Nc2nn3c(-c4ccccc4)cc(-c4ccccc4)nc3c2C(N)=O)c(OC)c1 | 46.7% |
| COc1cc(-c2nn(-c3cccc(NC(=O)Nc4cccc(C(F)(F)F)c4)c3)cc2-c2ccncc2)ccc1Cl | -6.3% (active) |
| COc1ccc(C2C=C(c3ccc(Cl)cc3)N=C3SC=C(C)N32)c(Br)c1 (configuration not stated) | 10.2% |
| O=C1C2(c3ccccc3)C(c3ccccc3)=C(c3ccccc3)C1(c1ccccc1)C1CC=CC12 (configuration not stated) | 82.8% |
| CC(=O)Oc1csc(N(C(C)=O)c2cccc(C(F)(F)F)c2)n1 | 90.8% |
| COc1ccc(C2C=C(c3ccc(OC)c(OC)c3)N=C3SC=C(C)N32)c(Br)c1 (configuration not stated) | 94.5% |
| CCC(=O)OC1=CN2C(=NC(c3ccc(N)cc3)=CC2c2cc(OC)c(OC)c(OC)c2)S1 (configuration not stated) | 16.7% |
| C=C1CCC2C(C)(CO)C(O)CCC2(C)C1C/C=C1/C(=O)OCC1Oc1ccccc1C (configuration not stated) | 29.5% |
| CCCCCCCC/C=C/CCCCCCCC1=NC(C)(C)CN1C(C)(C)CO | -44.3% (active) |
| CN(C)c1cccc2c(S(=O)(=O)/N=C(\N)Nc3nc4ccccc4s3)cccc12 | 29.6% |
| N/C(=N\S(=O)(=O)c1ccccc1)Nc1nc2ccccc2s1 | 90.6% |
| COc1ccc(Nc2[nH]n3c(=O)cc(C)nc3c2C(N)=O)c(OC)c1 | 92.7% |

Source: PubChem BioAssay (NCI)
